This is a sample that favours compounds with a hit; in the whole collection about 2.7% have one here.
Mcl1 Noxa PPI: Mcl-1/Noxa interaction inhibition; inhibition, % at 21.7 µM; TR-FRET Mcl-1/Noxa peptide binding, 2 h; actives 1.5% (n = 220,000); Q07820;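 active = compounds that cut the protein-peptide binding signal by more than 50% relative to plate controls in a single-dose test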;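 note: His-tagged Mcl-1 with rhodamine Noxa BH3 peptide and terbium anti-His antibody; 0% = Mcl-1 plus Noxa peptide wells and 100% = peptide-only wells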
Target sequence (Q07820 whole entry, looked up): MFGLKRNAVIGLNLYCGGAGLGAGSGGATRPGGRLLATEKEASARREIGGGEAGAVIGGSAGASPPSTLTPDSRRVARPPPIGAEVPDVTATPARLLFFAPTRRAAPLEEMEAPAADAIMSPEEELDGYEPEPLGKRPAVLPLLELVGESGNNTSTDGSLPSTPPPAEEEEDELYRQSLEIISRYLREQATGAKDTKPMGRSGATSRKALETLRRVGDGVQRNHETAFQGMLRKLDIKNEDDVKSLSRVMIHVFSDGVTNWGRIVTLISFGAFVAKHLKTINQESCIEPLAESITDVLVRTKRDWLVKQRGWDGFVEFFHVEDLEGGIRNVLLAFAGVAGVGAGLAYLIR
eIF4E-4G inh: blocks eIF4E binding to eIF4G. TR-FRET eIF4E-eIF4GI(517-606) binding, 2 h. inhibition, % at 21.7 µM. actives 0.37% (n = 220,000);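 active = inhibition above about 30%, limit read from the data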;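 note: 0% = full FRET control wells and 100% = background wells lacking eIF4GI fragment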
Bim-Mcl-1: disrupts Bim peptide binding to human Mcl-1; AID 1009; Bead-based flow cytometry, Bim peptide-Mcl-1 binding; inhibition, % at 10 µM; Q07820; actives 0.1% (n = 190,000); in the data active = inhibition above about 40%;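 note: 0% = no compound tracer wells and 100% = peptide blocker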
14-3-3 Bad PPI: disrupts binding of bovine 14-3-3 zeta to phospho-Bad peptide. actives 0.71% (n = 220,000). P63103. TR-FRET 14-3-3zeta/Dy647-pBad peptide displacement, 1 h. inhibition, % at 21.7 µM;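 active = inhibition above about 70%, limit read from the data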;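 note: 0% = full 14-3-3 plus peptide FRET controls and 100% = background without 14-3-3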
Pf gamet viab: P. falciparum stage V gametocyte viability inhibition; P. falciparum stage V gametocytes, ATP luminescence, 24 h; inhibition, % at 10.9 µM; actives 0.065% (n = 150,000);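 active = inhibition above the mean plus 3 SD of compounds within the control limits, set per campaign, cut at about 38% in these data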;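 note: 0% = DMSO wells and 100% = medium only without gametocytes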
Mcl1-Bid inh: Mcl-1/Bid interaction inhibition. actives 0.97% (n = 220,000). TR-FRET Mcl-1/Bid-Dy647 peptide binding, 1536-well. inhibition, % at 21.7 µM. AID 1021;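 active = compounds that cut the binding signal by more than half at the single screening dose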;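 note: His-tagged Mcl-1 with europium anti-His antibody binding Bid BH3 peptide; 0% = Mcl-1 plus peptide wells and 100% = peptide-only wells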
An asterisk follows results filed as active; . = no result shown; [ ] = another dose, or the depositor's remark.

SMILES	Mcl1 Noxa PPI	eIF4E-4G inh	Bim-Mcl-1	14-3-3 Bad PPI	Pf gamet viab	Mcl1-Bid inh
CC(=O)c1ccc(N2CCN(C(=O)CCCn3c(=S)[nH]c4cc5c(cc4c3=O)OCO5)CC2)cc1	35	-28	0	-9	-12	55*
N#C/C(=C\N1CCCCC1)S(=O)(=O)c1ccc(Cl)cc1	7	-3	.	6	-1	7
O=C(NCCN1C(=O)S/C(=C\c2ccc(Cl)c(Cl)c2)C1=O)c1cnccn1	58*	10	2	-13	3	-23
Cc1cccc(Nc2n[nH]c(=S)s2)c1C	20	58*	-6	-5	-5	-133
CCCn1nc(C(=O)Nc2ccc(S(=O)(=O)Nc3nccs3)cc2)c2ccccc2c1=O	51*	0	-1	8	.	-35
CCCCCCCOc1ccc(OC(=O)c2ccncc2)cc1	-11	-4	2	10	0	-10
COc1ccc(-c2cc(-c3ccc(OC)cc3)nc(-c3ccc4c(c3)NC(=O)CO4)c2)cc1	-6	3	0	-1	12	-13
Cc1cc(NC(=O)CSc2nnc(NCc3ccccc3)s2)no1	3	94*	.	2	-5	-20
COc1ccc2cc(C(=O)NCc3ccco3)c(=Nc3ccc(C(=O)O)cc3)oc2c1	1	0	0	12	.	-18
O=C(CSc1cccc[n+]1[O-])Nc1cc([N+](=O)[O-])ccc1Cl	17	1	0	-6	.	-12
O=C(CSc1nc2ccc(Cl)cc2[nH]1)NC1CCCc2ccccc21 (configuration not stated)	12	3	-2	2	13	4
COc1ccc(CCNC(=O)C(C)SCc2ccccc2)cc1 (configuration not stated)	2	1	-1	-6	-10	-19
CCOC(=O)c1cc(-c2ccc(N3CCOCC3)cc2)nn1-c1ccccc1	8	-3	-2	-9	-12	-17
Cc1cc(C2=NNC(=NC3CC3)SC2)c(C)n1-c1c(C)n(C)n(-c2ccccc2)c1=O	52*	5	-2	15	12	7
CN(C)c1nc(Nc2ccccc2)nc(N(C)C)n1	12	0	0	80*	.	13
COc1cc(C(=O)OCC(=O)NCc2ccco2)cc(OC)c1OC	13	-9	-3	-9	-23	-15
CCOC(=O)C1CCN(C(=O)Nc2ccc3nc(-c4ccco4)c(-c4ccco4)nc3c2)CC1	97*	44*[fluorescence artefact?]	19	32	.	25
COc1ccc(OC)c(NC(=O)COC(=O)c2cc3c(s2)CCC3)c1	72*	37*	95*	43	.	-68
CC(=O)c1cccc(S(=O)(=O)NCCC(=O)O)c1	0	-2	-4	-7	-16	-12
COc1cc(/C=C2/C(=N)N3C=CSC3=NC2=O)ccc1OCCCOc1ccccc1C	12	-5	0	30	-11	-6
CCOC(=O)C1CCCN(c2nc(C)nc3c2oc2ccccc23)C1 (configuration not stated)	23	3	0	83*	.	14
NC(=O)C1CCN(C2=C(NS(=O)(=O)c3ccccc3)C(=O)c3ccccc3C2=O)CC1	-1	-3	.	2	3	-19
CC(C)(C)c1ccc(NC(=S)NCCc2ccccn2)cc1	23	1	.	25	-3	51*
C=CCn1c(SCc2ccc([N+](=O)[O-])cc2)nnc1C(C)NC(=O)c1ccccc1 (configuration not stated)	15	7	0	-7	.	94*
FC(F)(F)C1=CC(c2ccccc2)=NCCN1	88*	5	-2	5	16	-24
SMILES	Mcl1 Noxa PPI	eIF4E-4G inh	Bim-Mcl-1	14-3-3 Bad PPI	Pf gamet viab	Mcl1-Bid inh
N#Cc1c(Cl)c(Cl)c2nnc(-c3ccc(Br)cc3)n2c1Cl	-40	36*[fluorescence artefact?]	7	95*[fluorescence artefact?]	.	14
Cc1ccc(C(=O)NCC(=O)N2CCN(c3ncccn3)CC2)s1	19	-7	0	8	-4	65*
Cc1cccc(N2CCN(C(=S)c3ccccc3)CC2)c1	-5	4	-1	-3	.	10
C=CCn1c(SCC(=O)c2[nH]c(C)c(C(=O)OCC)c2C)nc2scc(-c3ccc(OC)c(OC)c3)c2c1=O	50	13	6	82*	9	84*
O=C(NCC1CCCO1)c1ccc2c(=O)n(-c3ccc(F)cc3)c(=S)[nH]c2c1 (configuration not stated)	-12	-3	48*	-3	-8	-49
O=C(Nc1ccc(F)cc1)Nc1csc2ccccc12	19	1	.	0	-22	-25
